Compounds without any hit were thinned out: in the full panel of roughly 79,000, 15% have a hit. Rule as the data show it: active = growth inhibition above about 70%; inactive = the rest.
How the values were obtained:
[1] = NCI Yeast Anticancer Drug Screen. Data for the rad50 strain (AID 155);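 also: 0% = growth of vehicle-only cultures of the same strain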; conditions: S. cerevisiae rad50 strain growth inhibition; at 50.0 µM; active compounds read high
Summary of the method: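 Vehicle-treated cultures provide the reference for the growth inhibition reported for compound-exposed, repair-deficient yeast.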

[2] = NCI Yeast Anticancer Drug Screen. Data for the mec2-1 strain (AID 157); conditions: S. cerevisiae mec2-1 strain, at 50.0 µM, active compounds read high
Summary of the method: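 Growth inhibition is read against vehicle-treated controls after compound exposure of the mec2-1 yeast strain, which is defective in DNA damage repair or cell cycle control.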

[3] = NCI Yeast Anticancer Drug Screen. Data for the sgs1 mgt1 strain (AID 161);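 also: 0% = growth of cultures given vehicle only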; conditions: S. cerevisiae sgs1 mgt1 strain, at 50.0 µM, active compounds read high
Summary of the method: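 Compounds are added to genetically altered yeast, and growth is compared with cultures given vehicle alone to give percent inhibition.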

[4] = NCI Yeast Anticancer Drug Screen. Data for the cln2 rad14 strain (AID 165);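 also: 0% = growth equal to vehicle treated cultures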; conditions: S. cerevisiae cln2 rad14 strain, at 50.0 µM, active compounds read high
Summary of the method: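 Growth inhibition, relative to vehicle-treated controls, is the read-out. The test organism is a yeast strain with defined genetic alterations, cln2 rad14.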

[5] = NCI Yeast Anticancer Drug Screen. Data for the bub3 strain (AID 167); conditions: S. cerevisiae bub3 mutant strain, at 50.0 µM, active compounds read high
Summary of the method: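 Mutant yeast screening strain plus compound; vehicle-treated cultures serve as the 0% inhibition reference.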

[6] = NCI Yeast Anticancer Drug Screen. Data for the mlh1 rad18 strain (AID 175); conditions: S. cerevisiae mlh1 rad18 strain growth inhibition; at 50.0 µM; active compounds read high
Summary of the method: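 Cells of a genetically altered yeast strain, deficient in DNA damage repair, were treated with compound. Their growth was then compared with that of vehicle-treated cultures to give inhibition.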

Measured: growth inhibition

O=C(O)C1=NN(c2cc(Cl)c(S(=O)(=O)O)cc2Cl)C(=O)C1
inactive: [1] -33.2% | [2] -45.1% | [3] -14.1% | [4] 6.1% | [5] -5.85% | [6] -32.9%

Nc1ccc(OCCc2c(N)nc(N)nc2N)cc1
inactive: [1] -1.2% | [2] 7.15% | [3] 12.4% | [4] -4.05% | [5] 22.7% | [6] 9.7%

C[N+]1(CC[N+]2(C)CCCC2c2cccnc2)CCCC1c1cccnc1 (stereo unspecified)
inactive: [1] 6.15% | [2] -0.2% | [3] -16.9% | [4] -34.5% | [5] 28% | [6] 19.9%

COc1c(-c2ccccc2)c(=O)n2c3cc(C)c(C)cc3n(C)c2c1C#N
inactive: [1] -13.4% | [2] -0.4% | [3] 18.5% | [4] -13.9% | [5] -31.1% | [6] -2.85%

CC1(c2ccccc2)CCC(=O)NC1 (stereo unspecified)
inactive: [1] -0.15% | [2] -37.5% | [3] -2.1% | [4] 8.45% | [5] -7.25% | [6] 11.6%

O=C1c2ccc(O)cc2OC(c2ccc(O)c(O)c2)C1O (stereo unspecified)
inactive: [1] 7.6% | [2] -7.25% | [3] 17.8% | [4] 1.85% | [5] 6% | [6] 6.4%

CC(C)(NC(=O)OCc1ccccc1)C(=O)OC(=O)C(C)(C)NC(=O)OCc1ccccc1
inactive: [1] -15.9% | [2] 21.1% | [3] 5.85% | [4] 13.8% | [5] 2.15% | [6] -19.4%

Cc1nc(-c2ccccc2)cc2c1c(=O)oc1ccccc12
inactive: [1] -14.7% | [2] -30.6% | [3] 4% | [4] 6.3% | [5] -5.4% | [6] -8.55%

COc1ccc(/C=N/NC(=O)c2cnc3[nH]c(=O)n(C)c(=O)c3c2)cc1
inactive: [1] 10.7% | [2] 10.3% | [3] 30.6% | [4] 5.45% | [5] 11.2% | [6] 22.4%

O=C(CN1CCN(Cc2ccccc2)CC1)N1CCCn2c1nc1ccccc1c2=O
inactive: [1] -18.1% | [2] -16.6% | [3] -7.9% | [4] 7.6% | [5] 11.9% | [6] -3.85%

Cc1cc(OCCBr)ccc1[N+](=O)[O-]
inactive: [1] -4.5% | [2] 9.45% | [3] -17.6% | [4] -15.1% | [5] 22.7% | [6] 0.45%

Nc1nc(C2CCCC2)c(Br)c(=O)[nH]1
inactive: [1] -24.2% | [2] -3.75% | [3] -17.4% | [4] 2.45% | [5] 2.7% | [6] -8.75%

O=C(Nc1cc(Cl)c(I)cc1Cl)C(F)(F)F
inactive: [1] 55.4% | [2] 10.8% | [3] 29.7% | [4] -8.35% | [5] 7.05% | [6] 18.8%

CC1C(=O)OC(=O)C1C (stereo unspecified)
inactive: [1] -11.2% | [2] -6.2% | [3] 11.5% | [4] 4% | [5] -4.6% | [6] 8.8%

C/C=N\C(N)=S
inactive: [1] 1.45% | [2] -1.3% | [3] 4.8% | [4] 9.05% | [5] 9.8% | [6] 1%

CC1c2ccc3ccccc3c2C(=O)c2cccc(Cl)c21 (stereo unspecified)
inactive: [1] 0.45% | [2] 31.9% | [3] 14.7% | [4] -42.6% | [5] -5.65% | [6] -1.65%

COCCCNC1=C(C#N)C(=O)NC(c2cccc([N+](=O)[O-])c2)S1 (stereo unspecified)
inactive: [1] -9.7% | [2] -27.4% | [3] 1.75% | [4] 7.85% | [5] -9.8% | [6] -32.7%

CCOC(=O)C(=Cn1c(=S)[nH]c2cc(C)ccc21)C(=O)OCC
inactive: [1] -19.8% | [2] -39.1% | [3] -16.2% | [4] 13.6% | [5] 0.1% | [6] -11.8%

Cc1ccc(Sc2ccc3ccccc3c2)nc1
inactive: [1] 6.75% | [2] -8.2% | [3] -17.6% | [4] -12.2% | [5] 5.05% | [6] -16.9%

CO[C@@H]1[C@@H](OC2OC(C)C(OC3CC(C)(O)C(OC(=O)CC(C)C)C(C)O3)C(N(C)C)C2O)[C@@H](CC=O)C[C@@H](C)C(=O)/C=C/C2O[C@H]2C[C@@H](C)OC(=O)C[C@H]1OC(C)=O (stereo partly specified)
inactive: [1] 4.1% | [2] -22.6% | [3] 4.75% | [4] 8.95% | [5] -14.3% | [6] 17.3%

CN(C)CCSc1nc2ccccc2o1
inactive: [1] 12.2% | [2] 20.8% | [3] 27.7% | [4] 21.1% | [5] 16.9% | [6] 32.9%

Nc1ccc(S(=O)(=O)NNc2nc(N3CCCCC3)nc(N3CCCCC3)n2)cc1
inactive: [1] -1.3% | [2] 1.95% | [3] 10.2% | [4] 7.9% | [5] -11.7% | [6] -5%

CC(=O)COc1ccccc1[N+](=O)[O-]
inactive: [1] 9.65% | [2] 0% | [3] 8.15% | [4] 8.95% | [5] 1.3% | [6] 15.8%

CN(C)S(=O)(=O)c1c(N)ncn1C
inactive: [1] 12.7% | [2] 6.85% | [3] -9.1% | [4] 7.25% | [5] 9.65% | [6] 5%

O=C(O)c1cc(Cc2ccc(I)c(C(=O)O)c2)ccc1I
inactive: [1] 20.9% | [2] 2.5% | [3] 32.9% | [4] 29% | [5] -5.75% | [6] 40.5%

C=CC[Si](CC=C)(CC=C)OCC
inactive: [1] 22.5% | [2] -17.6% | [3] 4.05% | [4] 7% | [5] -6% | [6] 17.4%

COC(=O)c1ccccc1CC1Cc2c(C)ccc(C)c2C1=O (stereo unspecified)
inactive: [1] -3.9% | [2] 3.1% | [3] 0.15% | [4] 3.45% | [5] 0.55% | [6] 17.8%

COc1cc(OC)c2nc(C)c3c(c2c1)SCC3
inactive: [1] -0.5% | [2] -23.1% | [3] 5.25% | [4] 7.4% | [5] 28.6% | [6] 20%

COC1=CC(=O)c2ccc(C(C)C)cc2C1(C)C1=NC(C)(C)CO1 (stereo unspecified)
inactive: [1] -1.55% | [2] -14.4% | [3] -0.85% | [4] 16.8% | [5] -6.45% | [6] -9.8%

CCOC(=O)c1nc2ccc(C(F)(F)F)cc2nc1Nc1ccc(Cl)c(Cl)c1
inactive: [1] -22.1% | [2] 4.1% | [3] -13.9% | [4] -19% | [5] -1.35% | [6] 6.15%

COC(=O)N/N=C(/c1nc2ccc([N+](=O)[O-])cc2[nH]c1=O)C(O)c1ccc(OC)c(OC)c1 (stereo unspecified)
inactive: [1] -3.3% | [2] 0.35% | [3] -3.05% | [4] 17.7% | [5] 26.5% | [6] 6.2%

CSc1cc(=O)n(C2OC(CO)C(O)C2O)c(=O)[nH]1 (stereo unspecified)
inactive: [1] 9.05% | [2] -5.35% | [3] 17.6% | [4] -14.9% | [5] 10.1% | [6] 25.7%

CC(O)C1CC1 (stereo unspecified)
inactive: [1] -17% | [2] -40.8% | [3] 9.3% | [4] 1.65% | [5] -2.2% | [6] -5.7%

N#CC1(c2ccccc2)C(c2ccccc2)=C1c1ccccc1
inactive: [1] 1.75% | [2] 5.15% | [3] 2.25% | [4] -4.55% | [5] 8.7% | [6] -8.95%

Cn1ncc2c(=O)[nH]c(N)nc21
inactive: [1] 6.65% | [2] 31.2% | [3] -19.6% | [4] 1.2% | [5] -3.15% | [6] -5.85%

CCC(C(=O)c1cccs1)C(O)(C(F)(F)F)C(F)(F)F (stereo unspecified)
inactive: [1] -13.8% | [2] 4.6% | [3] -28.4% | [4] -83.2% | [5] -31.4% | [6] 22.9%

N#C/C(=C\c1c[nH]c2ccccc12)c1ccc([N+](=O)[O-])cc1
inactive: [1] -13.9% | [2] -10% | [3] 5.45% | [4] 3.45% | [5] -5.2% | [6] -4.1%

Cc1ccccc1NP1(Nc2ccccc2C)=NP(Nc2ccccc2C)(Nc2ccccc2C)=NP(Nc2ccccc2C)(Nc2ccccc2C)=NP(Nc2ccccc2C)(Nc2ccccc2C)=N1
inactive: [1] 0.8% | [2] -0.9% | [3] 23.6% | [4] -5.3% | [5] -6.95% | [6] -9.7%

COc1ccc([N+](=O)[O-])cc1F
inactive: [1] 10.9% | [2] -12.8% | [3] 5.5% | [4] -6.9% | [5] 8.25% | [6] 31.8%

CCCC1(C)COC(C)(CCC)OC1 (stereo unspecified)
inactive: [1] -31.6% | [2] -8.3% | [3] -17.9% | [4] -34.4% | [5] -16.9% | [6] -0.45%

N#C/C(=C/NC(=S)Nc1ccc(S(N)(=O)=O)cc1)C(N)=O
inactive: [1] -44.8% | [2] -89% | [3] -26.4% | [4] -10.8% | [5] -20.4% | [6] -24.1%
